Results on 24 compounds are retold here after PubChem BioAssay (Tox21).

The nature of assay [1]: A CellTox Green Cytotoxicity Assay to monitor cytotoxicity in HEK293 cells - 32 hour (AID 1224881). Further: nearly all actives have a fitted effect of over 40% in size. The procedure, abridged:
(§1)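 Tox21 screen in HEK293: membrane-impermeant cyanine dye fluoresces on binding dead-cell DNA; compound pinned 5 h post-seeding, plates held at 37 C, signal read repeatedly through 40 h.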

Assay [2] is described as follows: A CellTox Green Cytotoxicity Assay to monitor cytotoxicity in HepG2 cells - 0 hour (AID 1224882). Further: nearly all actives have a fitted effect of over 35% in size. The procedure, abridged:
(§2)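 Measurements at 0, 8, 16, 24, 32 and 40 h of treatment captured CellTox Green fluorescence in HepG2 cells that had been co-plated with reagent and preincubated 5 h at 37 C/5% CO2.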

Assay [3] can be described thus: A CellTox Green Cytotoxicity Assay to monitor cytotoxicity in HepG2 cells - 32 hour (AID 1224883). Further: nearly all actives have a fitted effect of over 50% in size. Further: potency means the concentration at half of the fitted maximal effect. The procedure, abridged: as §2
Assay [4] is described as follows: A CellTox Green Cytotoxicity Assay to monitor cytotoxicity in HEK293 cells - 8 hour (AID 1224884). Further: nearly all actives have a fitted effect of over 35% in size. The method, boiled down:
as §1

Assay [5] in a line: qHTS RealTime-Glo MT Cell Viability Assay in HepG2 cells - 16 hour (AID 1224885). Further: nearly all actives have a fitted effect of over 50% in size. The method, boiled down:
(§3)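 Luminescence read-out: viable HepG2 cells reduce a prosubstrate to a NanoLuc substrate, giving a signal proportional to live cell number. Reads taken at 0, 8, 16, 24, 32 and 40 h of compound exposure at 37 C.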

Assay [6] can be described thus: qHTS RealTime-Glo MT Cell Viability Assay in HEK293 cells - 8 hour (AID 1224887). Further: top concentration of the series differs between compounds; nearly all actives have a fitted effect of over 50% in size. The procedure, abridged: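 HEK293 + NanoLuc + prosubstrate, 600 cells/well; 5 h, 37 C/5% CO2; compound 23 nL in DMSO by pintool; 37 C; luminescence read at 0, 8, 16, 24, 32 and 40 h time points.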
A short description of assay [7]: A CellTox Green Cytotoxicity Assay to monitor cytotoxicity in HEK293 cells - 16 hour (AID 1224888). Further: nearly all actives have a fitted effect of over 35% in size. The method, boiled down: as §1
A short description of assay [8]: qHTS RealTime-Glo MT Cell Viability Assay in HepG2 cells - 0 hour (AID 1224889). Further: nearly all actives have a fitted effect of over 50% in size. Further: potency means the concentration at half of the fitted maximal effect. The procedure, abridged: as §3
The nature of assay [9]: A CellTox Green Cytotoxicity Assay to monitor cytotoxicity in HepG2 cells - 8 hour (AID 1224890). Further: nearly all actives have a fitted effect of over 45% in size. The procedure, abridged: as §2
The nature of assay [10]: qHTS RealTime-Glo MT Cell Viability Assay in HEK293 cells - 24 hour (AID 1224886). Further: nearly all actives have a fitted effect of over 50% in size. Further: potency means the concentration at half of the fitted maximal effect. The procedure, abridged: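 Nonlytic real-time viability readout: viable cells convert prosubstrate to NanoLuc substrate, giving luminescence proportional to live cell number. HEK293, 600 cells/well, compound added after 5 h, continuous culture at 37 C.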

Inconclusive results are not listed. Activity calls are given as the source filed them. The call rests on the fitted dose curve; in most records, active means well fitted curve in the direction sought with a large enough effect in the repeat runs; inconclusive means weak or mixed curves; inactive means no such curve, though single readings can be large; an effect the other way counts as inactive or inconclusive.

As to `CC[C@@H]1C[C@H](N(Cc2cc(C(F)(F)F)cc(C(F)(F)F)c2)C(C)=O)c2cc(C(F)(F)F)ccc2N1C(=O)OC(C)C`, the Potency entry in assay [1], in assay [2], in [3], in assay [4], in assay [5] and in assay [6] was “inactive” throughout. Also, the Potency result in [7], in assay [8] and in [9] was “inactive” throughout.

For the compound `C[C@H](CCC(=O)O)[C@H]1CC[C@H]2[C@@H]3[C@H](O)C[C@@H]4C[C@H](O)CC[C@]4(C)[C@H]3CC[C@]12C`, the Potency entry in assay [1], in [2], in [3], in [4], in assay [5] and in [6] was “inactive” in each case. Also, the Potency entry in assay [7] and in assay [8] was “inactive” throughout.

For the compound `C=C(C)C(=O)OCCOc1ccccc1`, the Potency result in assay [1], in assay [2], in assay [3], in assay [4], in assay [10] and in [6] was “inactive” in each case. For the same compound, the Potency result in [7], in assay [8] and in assay [9] was “inactive” in each case.

Take `CC(C)(Oc1ccc(Cl)cc1)C(=O)OCCCOC(=O)C(C)(C)Oc1ccc(Cl)cc1`: the Potency result in assay [1], in assay [2], in [3], in [4], in assay [5] and in [7] was “inactive” throughout. Further, the Potency result in assay [8] is “inactive”.

As for `N#CCc1cccc(C(F)(F)F)c1`, the Potency result in [1], in assay [2], in [3], in [4], in assay [10] and in [6] was “inactive” in each case. Moreover, the Potency entry in assay [7], in [8] and in assay [9] was “inactive” throughout.

Consider `Cc1ccc(C(C)c2ccc(C)c(C)c2)cc1C`, for which the Potency entry in assay [1], in [2], in assay [3], in [4], in [5] and in assay [10] was “inactive” each time. Also, the Potency entry in [7], in assay [8] and in assay [9] was “inactive” each time.

For `C[C@@H](C1=C(CCN(C)C)Cc2ccccc21)c1ccccn1`, the Potency entry in [1], in [2], in [3], in assay [4], in assay [10] and in assay [6] was “inactive” throughout. Besides, the Potency result in assay [7], in assay [8] and in [9] was “inactive” throughout.

`O=c1[nH]cnc2ccccc12`: the Potency result in assay [1], in [2], in [3], in [4], in assay [10] and in [6] was “inactive” throughout. Besides, the Potency entry in assay [7], in [8] and in assay [9] was “inactive” throughout.

Take `O=C(O)/C=C/c1cnc[nH]1`: the Potency entry in assay [1], in assay [2], in assay [3], in [4], in assay [10] and in assay [6] was “inactive” each time. Moreover, the Potency entry in assay [7], in assay [8] and in assay [9] was “inactive” throughout.

In the case of `CCCCC(CC)COCCCN` (stereo not drawn), the Potency result in assay [1], in assay [2], in assay [3], in assay [4], in assay [5] and in assay [6] was “inactive” each time. Moreover, the Potency result in assay [7], in assay [8] and in assay [9] was “inactive” throughout.

For `CCN(CC)C(C)CN1c2ccccc2Sc2ccccc21` (stereo not drawn), the Potency entry in [1], in assay [2], in assay [3], in assay [4], in assay [5] and in assay [6] was “inactive” in each case. Moreover, the Potency result in assay [7], in [8] and in assay [9] was “inactive” each time.

As for `C=CC[N+]1([C@H]2C[C@H]3[C@@H]4CC[C@H]5C[C@H](OC(C)=O)[C@@H](N6CCCCC6)C[C@]5(C)[C@H]4CC[C@]3(C)[C@H]2OC(=O)CC)CCCCC1`, the Potency result in assay [1], in [2], in [3], in assay [4], in [5] and in assay [10] was “inactive” each time. In addition, the Potency entry in assay [7], in [8] and in assay [9] was “inactive” in each case.

For the compound `Nc1nc(CC(=O)O)cs1`, the Potency result in assay [1], in assay [2], in assay [3], in assay [4], in assay [5] and in assay [6] was “inactive” in each case. Also, the Potency entry in assay [7], in assay [8] and in assay [9] was “inactive” throughout.

Turning to `C=CC(=O)OCCOC(=O)CCC(=O)O`, the Potency entry in assay [1], in assay [2], in assay [3], in assay [4], in assay [5] and in [6] was “inactive” in each case. The Potency result in assay [7], in [8] and in assay [9] was “inactive” in each case.

`CCC(C)N(C)C(=O)c1cc2ccccc2c(-c2ccccc2Cl)n1` (stereo not drawn): the Potency result in [1], in assay [2], in assay [4], in assay [5], in [6] and in assay [7] was “inactive” throughout. Further, the Potency entry in assay [9] is “inactive”. For the same compound, the Potency in assay [3] was 25.2 µM (active); in assay [8] it was 20 µM (active).

Turning to `CCCCCOC(=O)COc1cc(N2C(=O)C3=C(CCCC3)C2=O)c(F)cc1Cl`, the Potency entry in assay [1], in assay [2], in assay [3], in [4], in assay [5] and in [10] was “inactive” each time. Further, the Potency entry in assay [7], in [8] and in assay [9] was “inactive” throughout.

`CC/C(=C\C(=N/O)C(N)=O)C(C)[N+](=O)[O-]` (stereo not drawn): the Potency entry in [1], in [2], in [3], in [4], in assay [5] and in [6] was “inactive” throughout. For the same compound, the Potency entry in assay [7], in [8] and in [9] was “inactive” in each case.

`CCCCCCCCCC=O`: the Potency entry in assay [1], in assay [2], in assay [3], in assay [4], in [5] and in [10] was “inactive” throughout. Further, the Potency result in assay [7], in assay [8] and in assay [9] was “inactive” each time.

With `O=C1[C@H](CC[C@H](O)c2ccc(F)cc2)[C@@H](c2ccc(O)cc2)N1c1ccc(F)cc1`, the Potency entry in [1], in assay [2], in assay [3], in assay [4], in assay [5] and in assay [7] was “inactive” in each case. Further, the Potency result in assay [8] and in assay [9] was “inactive” throughout. Also, the Potency in [10] was 23.9 µM (active).

With `CCOC(=O)CC(C)C`, the Potency result in assay [1], in assay [2], in assay [3], in assay [4], in assay [5] and in [10] was “inactive” in each case. Further, the Potency result in [7], in assay [8] and in assay [9] was “inactive” throughout.

With `Cc1ccccc1N=Nc1ccc(N=Nc2c(O)ccc3ccccc23)c(C)c1`, the Potency entry in [1], in assay [2], in assay [3], in assay [4], in assay [5] and in assay [10] was “inactive” in each case. Further, the Potency result in assay [7], in assay [8] and in assay [9] was “inactive” each time.

Consider `CN(C(=O)CCCOc1ccc2[nH]c(=O)ccc2c1)C1CCCCC1`, for which the Potency entry in assay [1], in [2], in assay [3], in assay [4], in [5] and in assay [6] was “inactive” in each case. Further, the Potency entry in assay [7], in assay [8] and in [9] was “inactive” in each case.

For the compound `O=C(O)c1cccc(N(Cc2cccnc2)c2ccc(OC(F)F)c(OC(F)F)c2)c1`, the Potency result in assay [1], in [2], in assay [3], in assay [4], in assay [10] and in assay [6] was “inactive” throughout. Besides, the Potency result in assay [7] and in assay [9] was “inactive” in each case. For the same compound, in assay [8], the Potency was 17.4 µM (active).

Turning to `CCN1CCC[C@H]1CNC(=O)c1c(OC)ccc(Br)c1OC`, the Potency result in assay [1], in [2], in [3], in assay [4], in [5] and in assay [10] was “inactive” each time. In addition, the Potency result in assay [7], in assay [8] and in [9] was “inactive” throughout.
